These results are taken from PubChem BioAssay AID540317 (National Center for Advancing Translational Sciences (NCATS), 2011).

Among all 390,000 compounds or so, about 2,200 (0.56%) were called active. Inconclusive results (about 3%) are left out. Calls come from the whole dose curve; as a rule, active = well fitted inhibition curve with a large enough effect; inconclusive = small, poorly fitted or top-dose-only effect; inactive = no such curve, though single readings can be large or run the other way. The list comes from a sample in which actives are over-represented; it also holds similar structures and randomly drawn compounds. Where a call stands in place of a potency, no number is given.
Potency is the fitted concentration of half-maximal effect.

The target of this assay is Chromobox protein homolog 1 (Homo sapiens) (UniProt P83916). The experiment in a line: HTS for Inhibitors of HP1-beta Chromodomain Interactions with Methylated Histone Tails. Note: nearly all actives have a fitted effect of over 70% in size. The conditions noted are these: AlphaScreen HP1-beta / biotin-H3K9me3 peptide binding; series mostly up to 114 µM. The method in brief: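 HP1-beta protein (50 nM final) preincubated 30 min at room temperature with biotinylated H3(1-18)K9me3 peptide (50 nM) in PBS pH 7.4, 0.01% Tween-20, then compound added for 30 min. AlphaScreen streptavidin donor/nickel chelate acceptor beads (10 ug/mL final), 30 min dark, luminescence read.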
Sequence of Chromobox protein homolog 1 (Homo sapiens) (P83916 whole entry, looked up): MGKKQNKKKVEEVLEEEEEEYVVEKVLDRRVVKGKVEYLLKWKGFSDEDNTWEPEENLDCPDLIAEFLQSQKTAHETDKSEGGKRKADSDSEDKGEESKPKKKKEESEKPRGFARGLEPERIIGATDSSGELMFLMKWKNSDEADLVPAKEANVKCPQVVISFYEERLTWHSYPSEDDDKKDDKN
With `CCCCSc1ncnc2c1sc1nc(N3CCOCC3)c3c(c12)CCCC3`, the Potency entry was “inactive”.

Regarding `O=S(=O)(c1ccc(Cl)cc1)c1nnn2c1nc(NC1CCCC1)c1sccc12`, the Potency entry was “inactive”.

Turning to `CCc1nc2nc(C)cc(Nc3ccc(F)c(Cl)c3)n2n1`, the Potency entry was “inactive”.

On to `CCCN1CCN(CCCNC(=O)Cn2nc(CC)n3c(cc4occc43)c2=O)CC1`, for which the Potency result is “inactive”.

As for `COc1ccc(-c2nc3c4ccccc4n(CC(=O)Nc4ccc(C(C)=O)cc4)c(=O)n3n2)cc1`, the Potency entry is “inactive”.

`Cc1nnc(C)n1-c1ccc(C(=O)Nc2cccc(Br)c2)cc1`: the Potency entry was “inactive”.

As to `COc1ccc(-c2nc3scc(CCNS(=O)(=O)c4cc(F)ccc4OC)n3n2)cc1OC`, the Potency entry was “inactive”.

Turning to `COc1ccc(CCN2C(=O)N(c3cccc(OC)c3)C(=O)C2CC(=O)Nc2ccccc2)cc1` (stereo not drawn), the Potency entry is “inactive”.

In the case of `CC(=O)Oc1ccc(C(C)=O)c2c1OCCO2`, the Potency entry is “inactive”.

Regarding `C=CCNC(=O)c1ccc2nc(-c3ccco3)c(-c3ccco3)nc2c1`, the Potency entry was “inactive”.

For `Nc1ccc2[nH]c(=S)sc2c1`, the Potency was 28.2 µM (active).

With `C/C=C(\C)C(=O)N1CC2(CC(c3cccc(NC(=O)CCCCC)c3)=NO2)C[C@@H]1C(N)=O` (stereo partly drawn), the Potency result was “inactive”.

Take `COc1ccc(NC(=O)CSc2nc3ncccc3[nH]2)c(OC)c1`: the Potency entry was “inactive”.

For the compound `CN(Cc1ccccc1)C(=O)c1cc2c(=O)n(C)c3ccccc3c2s1`, the Potency result was “inactive”.

For the compound `CC(C)OC(=O)c1ccc(NCc2cc(O)ccc2O)cc1Cl`, the Potency is 39.8 µM (active).

`CCCCNC(=S)N/N=C1\CCCCc2ccccc21`: the Potency entry was “inactive”.

`CC1CCN(C(=S)c2cccc(O)c2)CC1`: the Potency result was “inactive”.

Take `O=C(O)C(c1ccccc1)N1C(=O)/C(=C\c2ccc(-c3cccc(Cl)c3)o2)SC1=S` (stereo not drawn): the Potency was 39.8 µM (active).

Consider `O=C1C=CC(=O)N1c1ccc(N2CCCCC2)cc1`, for which the Potency was 15.8 µM (active).

Consider `COc1ccc(CN(Cc2ccccc2)C(=O)c2ccc(O)cc2)cc1COc1ccc(NC(C)=O)cc1`, for which the Potency entry is “inactive”.

As for `CCc1ccccc1N1C(=O)CN(S(=O)(=O)CC)CC1(C)C(=O)NC1CCCCC1` (stereo not drawn), the Potency entry is “inactive”.

As to `Nc1[nH][nH]c(=O)c1N=Nc1ccc2c(c1)OCO2`, the Potency result is “inactive”.

With `Clc1ccccc1CSc1nnc(-c2ccco2)c(-c2ccco2)n1`, the Potency is 20 µM (active).

Take `COc1cc(N2CCCC2)c(OC)cc1/C=C(/C#N)c1cccc(Br)c1`: the Potency is 35.5 µM (active).

As for `COc1ccc(CCNC(=O)c2ccc(-n3c(C)cc4c3CCCC4)cc2)cc1OC`, the Potency entry is “inactive”.

`Nc1ccc2nc3c(=O)[nH]c(=S)[nH]c3nc2c1`: the Potency was 2 µM (active).

Turning to `CSC1=N/C(=C\C=C\c2cccs2)C(=O)S1`, the Potency is 28.2 µM (active).

On to `FC(F)(F)c1cc(Nc2nc3ccccc3c3nncn23)ccc1Cl`, for which the Potency result is “inactive”.

As to `O=C(Nc1ccc(CSc2ccccc2)cc1)c1ccc(CN2CCOCC2)cc1`, the Potency result is “inactive”.

With `c1ccc(CSc2nnc(-c3ccco3)c(-c3ccco3)n2)cc1`, the Potency is 39.8 µM (active).

As for `O=[N+]([O-])c1ccc(N/N=C2/CCCCC2c2ccccn2)c([N+](=O)[O-])c1` (stereo not drawn), the Potency was 35.5 µM (active).

In the case of `CCOC(=O)c1c(C)oc2nc(C)nc(Nc3ccc(CC)cc3)c12`, the Potency entry is “inactive”.

Take `CCOC(=O)N1CCc2c(sc3c2c(=O)n(-c2ccc(CC)cc2)c(=O)n3C)C1`: the Potency result was “inactive”.

Take `O=C(Nc1cc2c3c(c1)C1CCCC1CN3CC1CCCC21)c1ccc([N+](=O)[O-])cc1` (stereo not drawn): the Potency was 11.2 µM (active).

On to `Cc1ccc(CNC(=O)CSc2c(C)cnc3c2c(=O)n(C)c(=O)n3C)cc1`, for which the Potency entry was “inactive”.

In the case of `CCOC(=O)c1c(NC(C)=O)c2c3c(sc2n1Cc1c(C)cc(C)cc1C)CCCC3`, the Potency entry was “inactive”.

Consider `CCc1ccc(NC(=O)CCCc2nnc3n(CCCOC)c(=O)c4sccc4n23)cc1`, for which the Potency result was “inactive”.

Regarding `COc1cccc(N2CC(NC(=O)/C=C\c3ccccc3)CC2=O)c1` (stereo not drawn), the Potency result was “inactive”.

Take `COc1ccc(C(=O)Nc2ccc(-n3nncc3-c3ccccc3)cc2)cc1OC`: the Potency entry is “inactive”.

As to `CCCn1c2ccccc2c2cnn(CC(=O)N(C)c3ccccc3CC)c(=O)c21`, the Potency result is “inactive”.

As for `CCS(=O)(=O)c1cc([N+](=O)[O-])c(Sc2ccccc2N)s1`, the Potency was 39.8 µM (active).

As to `CN1/C(=c2/s/c(=C3/C(=O)N(c4ccccc4)NC3=Nc3ccccc3)n(C)c2=O)C(C)(C)c2ccccc21`, the Potency is 28.2 µM (active).

For the compound `Cc1nc2c(c(C)nn2-c2ccccc2)c(C)c1CCC(=O)NCCc1ccc(Cl)cc1`, the Potency result was “inactive”.

As to `O=C1Cc2cc(S(=O)(=O)Nc3ccc(OC(F)(F)F)cc3)cc3c2N1CCC3`, the Potency result was “inactive”.

For `COc1ccc(C)cc1N(C)C(=O)c1c(C)oc2ncnc(N3CCOCC3)c12`, the Potency entry was “inactive”.

As to `CCCC(=O)NC(=S)Nc1ccc(CN2CCOCC2)cc1`, the Potency entry is “inactive”.

Consider `Oc1ccc(Cl)cc1C1C=C(c2ccc3c(c2)OCO3)NC(c2c(F)cccc2Cl)N1` (stereo not drawn), for which the Potency entry is “inactive”.

Turning to `O=C(NCc1ccc2c(c1)CCN2C(=O)c1ccccc1)Nc1cc(F)ccc1F`, the Potency entry was “inactive”.

For `CC1CCc2noc(NC(=O)c3ccc([N+](=O)[O-])cc3)c2C1` (stereo not drawn), the Potency result is “inactive”.

Consider `CCCCN1C(=O)/C(=C(/C#N)C(N)=O)c2ccccc21`, for which the Potency result was “inactive”.

With `CN(C)c1ccc(Nc2c3c4c(cccc4n(C)c2=O)C(=O)c2ccccc2-3)cc1`, the Potency was 4.47 µM (active).

Take `Cc1ccc(NC(=O)c2ccc3[nH]c(C)cc(=O)c3c2)c(C)c1`: the Potency result was “inactive”.

As for `CCN(CC)S(=O)(=O)c1ccc2c(c1)N(CC(=O)NCC(C)c1ccccc1)C(=O)CO2` (stereo not drawn), the Potency entry is “inactive”.

For the compound `Cc1cc(C)cc(OC(C)C(=O)Nc2nc3c(s2)CCCC3)c1` (stereo not drawn), the Potency result is “inactive”.

Take `Cc1nc(SCC(=O)N2CCN(c3ccccc3)CC2)[nH]c(=O)c1C`: the Potency entry is “inactive”.

For the compound `COc1ccc(Cl)cc1NC(=O)CN(C)C(=O)CNC(=O)C12CC3CC(CC(C3)C1)C2`, the Potency result was “inactive”.

For `Cc1cccc(-n2ncc(C(=O)N3CCc4ccccc4C3)c2C2CCN(C(=O)OC(C)(C)C)CC2)c1`, the Potency entry was “inactive”.

For the compound `COc1ccc(NC(=O)c2sc3nc[nH]c(=O)c3c2C)cc1`, the Potency result is “inactive”.

Consider `COc1ccc(N2CCN(S(=O)(=O)c3cc(Br)cnc3N)CC2)cc1`, for which the Potency result was “inactive”.

In the case of `CN1CCN(C(CNC(=O)c2ccccc2F)c2ccc3c(c2)OCO3)CC1` (stereo not drawn), the Potency entry is “inactive”.

For `COc1ccc(Cl)cc1S(=O)(=O)N1CCC(c2ccncc2)CC1`, the Potency result was “inactive”.

For the compound `COc1ccc(Cl)cc1NC(=O)CN(C)Cc1ccc(OC)c(OC)c1`, the Potency is 39.8 µM (active).

For `Clc1ccccc1CSc1nncn2c1cc1occc12`, the Potency entry is “inactive”.

Consider `Cc1cccc(N2CCN(C(=O)c3ccc(Nc4nc5ccccc5n5nnnc45)cc3)CC2)c1C`, for which the Potency entry is “inactive”.

Turning to `Cc1ccc(NC(=O)Nc2sc3nc4n(c(=O)c3c2C)CCC(C)CC4)c(Cl)c1` (stereo not drawn), the Potency entry is “inactive”.

For `CC1(C)C/C(=N/Nc2ccc([N+](=O)[O-])cc2[N+](=O)[O-])C(C)(C)O1`, the Potency result was “inactive”.

On to `COc1ccc(/C=C2/C(=O)N(c3ccccc3)N=C2C)c(OC)c1`, for which the Potency is 12.6 µM (active).

On to `COc1cccc(CNC(=O)Cn2c(=O)c3cccn3c3ccc(F)cc32)c1OC`, for which the Potency entry was “inactive”.

In the case of `COCCCn1c(SCC(=O)NC2CCCC2)nnc1-c1ccccc1`, the Potency entry was “inactive”.

On to `CCOc1ccc(C2C(C(=O)Nc3ccc(Cl)cc3)=C(C)Nc3nc(C(F)(F)F)nn32)cc1` (stereo not drawn), for which the Potency result is “inactive”.

With `Cc1cc(C=O)c(C)n1-c1ccc(NC2CCCCC2)c([N+](=O)[O-])c1`, the Potency is 25.1 µM (active).

In the case of `c1ccc(Cn2nnc3c(N4CCCCC4)ncnc32)cc1`, the Potency result is “inactive”.

For `COc1ccc(NC(=O)CSc2nccn2Cc2ccc3c(c2)OCO3)cc1`, the Potency entry was “inactive”.

Regarding `CC1CC(C)CN(c2oc(-c3ccc(OCc4ccc(Cl)cc4)cc3)nc2C#N)C1` (stereo not drawn), the Potency result was “inactive”.

As to `CC(C)OP(=O)(OC(C)C)C(Nc1ccccc1)c1cccc([N+](=O)[O-])c1` (stereo not drawn), the Potency entry was “inactive”.

For `Cc1ccc2c(c1)N(C(=O)Nc1ccc(Br)cc1F)CCO2`, the Potency entry was “inactive”.

Consider `COc1ccccc1CNC(=O)C(=O)NCC(c1cccs1)S(=O)(=O)c1cccs1` (stereo not drawn), for which the Potency entry is “inactive”.

Consider `Cc1ccc(CN2COc3cc(C)c4c(oc(=O)c5ccccc54)c3C2)cc1`, for which the Potency entry is “inactive”.

Take `COc1ccc(Cn2ccn(Cc3cccc(OC)c3)c(=O)c2=O)cc1`: the Potency entry is “inactive”.

For `CCOC(=O)C1=C(NC(=S)NC(=O)c2ccccc2)c2ccccc2CC1(C)C`, the Potency result is “inactive”.

Consider `NS(=O)(=O)c1cc(C(=O)OCC(=O)NNC(=O)c2ccccc2)ccc1Cl`, for which the Potency entry was “inactive”.

Regarding `CCOC(=O)C1=C(c2ccc(OC)cc2)C(=O)c2ccccc2C1=O`, the Potency was 31.6 µM (active).

In the case of `CCOCCCNC(=O)c1ccc2nc(CCc3ccccc3)oc2c1`, the Potency result was “inactive”.

Regarding `COc1ccc(S(=O)(=O)NCC(c2ccc(C)cc2)N2CCN(C)CC2)cc1OC` (stereo not drawn), the Potency result is “inactive”.

As for `CC(C)Cn1c(=O)c2ccccc2n2c(-c3cccc(Cl)c3)nnc12`, the Potency entry was “inactive”.

Regarding `CCOc1ccc(S(=O)(=O)NCCC(=O)NCC2CCCO2)cc1` (stereo not drawn), the Potency entry was “inactive”.

Consider `CC(=O)Nc1ccc(S(=O)(=O)N2N=NC3C2C2CC4C3(CN(C(=O)OC(C)(C)C)S4(=O)=O)O2)cc1` (stereo not drawn), for which the Potency entry is “inactive”.

Regarding `COc1ccc(N2CCN(C(=O)c3cccs3)CC2)cc1`, the Potency entry was “inactive”.

As for `O=C1C[C@@H](c2ccc3ccccc3c2)N1S(=O)(=O)c1ccccc1[N+](=O)[O-]`, the Potency entry is “inactive”.

Regarding `COc1ccc2c(c1)CCc1c(C(=O)Nc3cc(C)ccc3O)noc1-2`, the Potency entry was “inactive”.

Consider `O=C(CN1CCN(c2ccc(O)cc2)CC1)Nc1cc(S(=O)(=O)N2CCOCC2)ccc1Cl`, for which the Potency is 79.4 µM (active).

Regarding `Cc1cccc(Nc2cc(C)nc(-n3nc(C)cc3C)n2)c1`, the Potency entry was “inactive”.

On to `Cc1ccc2cccc(NC(=O)c3cccc4ccccc34)c2n1`, for which the Potency result was “inactive”.

With `Cc1cc(Nc2cc(N3CCN(C)CC3)nc(Sc3ccc(NC(=O)C4CC4)cc3)n2)n[nH]1`, the Potency entry was “inactive”.

For `Cc1ccc(C)c(Nc2nnc(-c3ccc(C)c(S(=O)(=O)N4CCCCC4)c3)c3ccccc23)c1`, the Potency entry is “inactive”.

Take `COc1ccc(CCNC(=O)c2ccc3c(c2)sc2nc(-c4ccc(C)cc4)cn23)cc1OC`: the Potency result is “inactive”.

Consider `CCN(Cc1ccccc1)S(=O)(=O)c1ccc2c(c1)CCCN2C(C)=O`, for which the Potency entry is “inactive”.

As for `Oc1ccc(Br)cc1C1C=C(c2ccc3c(c2)OCO3)NC(c2ccc(Cl)cc2)N1` (stereo not drawn), the Potency result was “inactive”.
